46 sequences from paper PMC7819943, “Rice protein-binding microarrays: a tool to detect cis-acting elements near promoter regions in rice” can be followed below.

Over roughly 68,000 sequences, “fluorescence intensity (a.u.)” has its median near 9,100; the highest 2% begin near 16,000. This is one part of a sample in which the highest values are shown more often than they occur.

The target in the assay is OsWRKY34 (Oryza sativa, UniProt Q0JBA9 1-250). Put plainly: protein-binding microarray (RPBM); PBS, 2% BSA, 51.3 ng/ul salmon testes DNA, 50 uM zinc acetate, 200 nM TF, 25 C, 1 h; high values mean tight binding. Conditions: protein: recombinant; tags: N-terminal polyhistidine and DsRed monomer fusion (pET32a); label: CyDye5-dUTP incorporated in the synthesized complementary strand; 3' TTTTT single-stranded linker to array surface; dsDNA, one strand shown. The gist of the method: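 Transcription factors were made in E. coli BL21-CodonPlus as N-terminal fusions to a polyhistidine tag and DsRed, then purified on Ni–NTA. After primer extension with Cy5-dUTP and blocking with 2% BSA, a custom Agilent array was exposed for 1 h at 25 °C to 200 nM protein in PBS, 2% BSA, salmon testes DNA and 50 µM zinc acetate. Washed arrays were scanned on an Axon 4000B, and the binding signal is per-feature fluorescence intensity in arbitrary units.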
Sequence of OsWRKY34 (Q0JBA9 entry or part of it): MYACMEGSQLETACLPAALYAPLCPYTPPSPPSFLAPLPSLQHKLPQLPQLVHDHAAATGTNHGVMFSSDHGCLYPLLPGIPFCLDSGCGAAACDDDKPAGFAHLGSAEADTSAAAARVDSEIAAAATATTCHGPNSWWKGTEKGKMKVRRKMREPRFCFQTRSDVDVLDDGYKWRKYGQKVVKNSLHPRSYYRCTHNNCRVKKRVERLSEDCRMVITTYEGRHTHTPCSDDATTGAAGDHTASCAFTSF
In the case of “ACGTGTTTGACCATTCGTTTTATTCAAATCATTTAAGTAACGGAGTCACCTAGTGCAG”, the binding signal was 9230 fluorescence intensity (a.u.).
The result for “CTCTCTAACTGCAGATTTCCCTCCCCTTTCAACGCGCGCGCGGAGTCACCTAGTGCAG” reads 8110 fluorescence intensity (a.u.); that for “CAATTATCCTCTGTGCTGTTTGACATTTTCTTGGTTAGTGCGGAGTCACCTAGTGCAG”, 12000 fluorescence intensity (a.u.).
In the case of “TCATATGGGTTGGTGTATGTGTATTGTGAGTCTGTGTTTGCGGAGTCACCTAGTGCAG”, the binding signal is 8300 fluorescence intensity (a.u.).
For the sequence “GTGTAGGAGTAGTTAGGGTTGTTGCTTGTTGGAGGGAAAACGGAGTCACCTAGTGCAG”, the binding signal is 9460 fluorescence intensity (a.u.).
To “TTGCATTTTTGACTGTTTGCGTTGACTCCCTCACTTCTTCCGGAGTCACCTAGTGCAG” belongs 16400 fluorescence intensity (a.u.); to “TTCCTTTGTTTAGTTGTTTGTTTTACATTCCACTCTACTACGGAGTCACCTAGTGCAG”, 9220 fluorescence intensity (a.u.); to “TCACTTTTCATGTACAAAACATGTTGATATTGTGGTTGGTCGGAGTCACCTAGTGCAG”, 8200 fluorescence intensity (a.u.).
To “ACATAACCCCGTCATCTCGGCGACCCTCTCTCGTGGTCGCCGGAGTCACCTAGTGCAG” belongs 8540 fluorescence intensity (a.u.); to “GCCTATCCTGCCCTCTCTACTACCACCCTTATCGATCTCTCGGAGTCACCTAGTGCAG”, 8340 fluorescence intensity (a.u.).
To “AATGGTTTGGTTGTTGTTTTTTTTAAAAAAAACTTTCAGGCGGAGTCACCTAGTGCAG” belongs 8170 fluorescence intensity (a.u.); to “ATTTTGACTTTTTGGTTGCGCTATTTGATTACTCGTCTTACGGAGTCACCTAGTGCAG”, 19400 fluorescence intensity (a.u.); to “TTTCGTCAGCTGATCGTATATTGACCTTTTCTGTCTCTGTCGGAGTCACCTAGTGCAG”, 10500 fluorescence intensity (a.u.).
As for “ACATTTCTGTTATTCCCCGCGGACAAGTCACAACTACTTCCGGAGTCACCTAGTGCAG”, the binding signal was 9830 fluorescence intensity (a.u.).
To “CCTTTCCAAGTCGGTCGGGGTAGCTGGGTTGTCTCGCCGGCGGAGTCACCTAGTGCAG” belongs 12300 fluorescence intensity (a.u.).
On to “GGCGGCGGCGGCGGCGGCGGGGAGGAGGTGAAGGTGGAGGCGGAGTCACCTAGTGCAG”, for which the binding signal was 14100 fluorescence intensity (a.u.).
To “GCACATGTTTGACCATTCATCTTATAAGAAAAAACTTTTGCGGAGTCACCTAGTGCAG” belongs 8090 fluorescence intensity (a.u.).
The result for “TTTCATCAATTGCCTCTTGTATCAGCTACTATGCAATATACGGAGTCACCTAGTGCAG” reads 8850 fluorescence intensity (a.u.); that for “GCATCCGTGTCCTTTGCCGAAGCCGAAGGCCCGCTCTCTCCGGAGTCACCTAGTGCAG”, 8900 fluorescence intensity (a.u.).
The result for “CATTGTGCGCTCTGGAGAGGCTCCAAACCACCATTGTTCGCGGAGTCACCTAGTGCAG” reads 8090 fluorescence intensity (a.u.); that for “TTGACTTTTTAACCAACGTTTGACTATTCGTCTTATTCAACGGAGTCACCTAGTGCAG”, 10100 fluorescence intensity (a.u.).
Turning to “CAACAACATCATCATCGCTCACATCCGCATCTCCACACAACGGAGTCACCTAGTGCAG”, the binding signal is 13500 fluorescence intensity (a.u.).
The result for “TTCTCACATGTTTGACCATTCGTCTTATTAAAAATTTTATCGGAGTCACCTAGTGCAG” reads 11100 fluorescence intensity (a.u.).
The result for “CCGTTTTTTAATAGATAACGCTGTTGACTTTTTCTTATATCGGAGTCACCTAGTGCAG” reads 11200 fluorescence intensity (a.u.).
The result for “GTTTTTTAATAGATAACGCCGTTGACTTTTTTTCACATGTCGGAGTCACCTAGTGCAG” reads 21500 fluorescence intensity (a.u.); that for “AACTTTACTTTTTCTCATAGTGTTGATTAGATATATGTTTCGGAGTCACCTAGTGCAG”, 10600 fluorescence intensity (a.u.).
Regarding “TTTTCAGTAGATAACATCGTTGACTTTTCAACGAATATTTCGGAGTCACCTAGTGCAG”, the binding signal is 14400 fluorescence intensity (a.u.).
To “TTTTTAATAGATAACGTCGTTGACTTTTTCTCACATGTTTCGGAGTCACCTAGTGCAG” belongs 25600 fluorescence intensity (a.u.).
To “GGAGGAGAGAGGGGTGGGGTTTGTGGTGTCGTCGTCCATGCGGAGTCACCTAGTGCAG” belongs 11700 fluorescence intensity (a.u.); to “GACTATGCGCGCTATATAAAGGATCACATTATCTCATACTCGGAGTCACCTAGTGCAG”, 8930 fluorescence intensity (a.u.); to “TTGCCGTACAATCTTGATTTGGAGATCTTCCTGGCCAACACGGAGTCACCTAGTGCAG”, 9120 fluorescence intensity (a.u.).
Take “AGAAAGCCCATTTTGCCCTTTGTGCTTCAGAACATCGAGCCGGAGTCACCTAGTGCAG”: the binding signal was 8020 fluorescence intensity (a.u.).
As to “CATCCGGCCATGGTGATGACCGGCGGCGATGATCAGCAGCCGGAGTCACCTAGTGCAG”, the binding signal is 48200 fluorescence intensity (a.u.).
To “AAACCATGCGGCGCACGAGCCACTCGCACTCGCACTCGCACGGAGTCACCTAGTGCAG” belongs 9360 fluorescence intensity (a.u.); to “GTGGTGGTGGTGGTGGTGGTGGTGGTGGTGCACGGCCATGCGGAGTCACCTAGTGCAG”, 16400 fluorescence intensity (a.u.).
Turning to “TGGCGAGGAGGTGGTGGTGGTTGTGGTGGGTGCGGCCATGCGGAGTCACCTAGTGCAG”, the binding signal is 12100 fluorescence intensity (a.u.).
The result for “CGGAGGGAGGCGGAGGCGGTGGTGGTGGTGGTGGTGCCGGCGGAGTCACCTAGTGCAG” reads 12500 fluorescence intensity (a.u.); that for “GTGGTGGTGGTGGTGGTGGTGGCGGCGGCGGCCGGCCATGCGGAGTCACCTAGTGCAG”, 20000 fluorescence intensity (a.u.).
The result for “GTACTGGCTTGGCTGGGTCGGGCTCGGGCTGGGCCATGAACGGAGTCACCTAGTGCAG” reads 8340 fluorescence intensity (a.u.); that for “AACTCAGTCTCAGCTCACATGATGCATCATCAGCCATGGCCGGAGTCACCTAGTGCAG”, 8200 fluorescence intensity (a.u.).
To “GCCGCATGGTGGTGCTGGTTGGGGTGGTGGTGGTGGCGGCCGGAGTCACCTAGTGCAG” belongs 14800 fluorescence intensity (a.u.); to “CCGCCGCCATCAAGTCCGCCATCATGACCACCGGTGAGAACGGAGTCACCTAGTGCAG”, 8490 fluorescence intensity (a.u.); to “ACGCTTGGTGGGGTGGGGTGGTGCTGGTGCCATGAACTGCCGGAGTCACCTAGTGCAG”, 22300 fluorescence intensity (a.u.).
Take “GAGGAGAGAGAGAGAGAGTGGTGGTGGTGGTGGTGAGATGCGGAGTCACCTAGTGCAG”: the binding signal is 8460 fluorescence intensity (a.u.).
The result for “CAGCCACCTCCTCCTCTTCTTCCCCAACTTTCTGCTTGATCGGAGTCACCTAGTGCAG” reads 9300 fluorescence intensity (a.u.); that for “CCCACGCAGATCTCCGCTTTTTCCCGGCGGCAACCACGCCCGGAGTCACCTAGTGCAG”, 10200 fluorescence intensity (a.u.).
